Among the data in PubChem BioAssay AID463190 (Sanford-Burnham Center for Chemical Genomics, 2010) are inhibition values, retold here.

Out of some 330,000 compounds screened, about 7,300 (2.2%) were called active. This excerpt belongs to a sample that is enriched for actives. Values without a mark were called inactive.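 How the source made its calls: active means inhibition of at least 40%; inactive means the rest.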

This experiment can be described thus: growth inhibition of tim10-1 ts yeast – luminescence, uHTS, primary screen (AID 463190).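 Further: mutant grown at 25 °C; 0% = DMSO wells with yeast and 100% = wells holding no yeast.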 As to conditions: S. cerevisiae tim10-1 ts strain growth, BacTiter-Glo, 24 h; at 20 µM; active compounds read high.
By inhibition is commonly meant the relative decrease from the control value, in per cent. For `CCCCCCCNC(=O)C1(CC2CC(c3cccc(Br)c3)=NO2)CCN(C(=O)c2cc(OCC)c(OCC)c(OCC)c2)CC1` (stereo not drawn), the inhibition is -4.27%. In the case of `CC(C)N(C(=O)CN1CCN(S(=O)(=O)c2ccc(Br)s2)CC1)C(C)C` it was 16.4%. As for `COC(C[C@@H]1O[C@@H]1C(=O)[C@H](C)OCc1ccccc1)OC`, the figure is -17.2%; as for `O=C(COC(=O)CN1C(=O)C2CCCCC2C1=O)Nc1ccc(F)c(F)c1F` (stereo not drawn), 8.83%; as for `O=C(CCCN1C(=O)/C(=C/c2ccccc2)SC1=S)Nc1ccc(O)cc1`, 40.5% (active). Regarding `Cn1cccc1C(C#N)c1ccccc1C#N` (stereo not drawn), the inhibition was 10.1%. Consider `CC(C)(C)NC(=O)NC(=O)COC(=O)CCC1CCCCC1`, for which the inhibition is 40.3% (active). On to `Cc1ccc(C(=O)OC2=CC(=O)CC(C)(C)C2)cc1`, for which the inhibition was 31%. As for `Cc1ccccc1OCC(=O)NNC(=O)c1ccc(-n2cncn2)c([N+](=O)[O-])c1`, the figure is -11%.

As for `O=C(CNC(=O)c1ccccc1)Oc1ccc([N+](=O)[O-])cc1`, the inhibition is 3.17%. Take `CC1CCN(C(=O)c2ccc(CSc3ccc(Cl)cc3)cc2)CC1`: the inhibition was 24.5%.

Take `O=S(=O)(c1ccc(F)cc1)N1CCN(C(=S)NC2CCCC2)CC1`: the inhibition is 16%. For `Cc1cc(OC(=O)c2c(Cl)cccc2Cl)nc(C)n1`, the inhibition is 35%. In the case of `CC(=O)Oc1ccc2c(=O)oc(-c3ccc([N+](=O)[O-])cc3)nc2c1` it was 22.6%. In the case of `NS(=O)(=O)c1ccc(NC(=S)Nc2ccc(Br)c(Cl)c2)cc1` it was 55.7% (active). As for `Cn1c(=O)c(C(=O)Nc2ncccn2)c(O)c2ccccc21`, the inhibition was 25.2%. In the case of `S=C(NCc1ccco1)NCc1ccccc1Cl` it was 28.9%; in that of `COc1c(C)c2c(c(O)c1C/C=C(\C)CCC(=O)O)C(=O)OC2`, 4.45%. As to `COc1ccccc1Cn1c(C)nnc1-c1cnn(C)c1N`, the inhibition was 9.92%.

As to `CC(C)NS(=O)(=O)c1ccc(OCC(=O)NC2CCCCCC2)cc1`, the inhibition was 4.48%. As for `O=[N+]([O-])c1cccc(/C=N/Nc2ncc(Br)cn2)c1`, the inhibition is -23.5%. In the case of `O=C(ON=C1CCN(S(=O)(=O)c2ccccc2)CC1)c1ccc(Cl)cc1` it was 65.8% (active). As for `Cc1cccc(NC(=O)c2cc([N+](=O)[O-])ccc2N2CCN(C)CC2)c1`, the figure is 10%; as for `COc1ccc(NC(=O)/C(C#N)=C\c2cc(OC)c(OCc3ccc(C(=O)O)cc3)cc2Br)cc1`, 26.4%; as for `CCc1ccc2nc(N(CCCN(C)C)C(=O)c3ccc4c(c3)OCCO4)sc2c1`, 16%. Consider `Cc1cc(C)nc(SCC(=O)N(C)C)n1`, for which the inhibition is 9.12%. As for `Cc1ccc(S(=O)(=O)NCC2CCC(C(=O)N3CCOCC3)CC2)cc1` (stereo not drawn), the figure is 9.53%. In the case of `Cc1onc(NC(=O)c2ccc([N+](=O)[O-])o2)c1Br` it was 42.4% (active).
